Among the test systems are NCI-H23 lung; NCI-H226 lung; NCI-H322M lung; HOP-62 NSCLC; NCI-H460 lung; HOP-92 NSCLC; NCI-H522 lung; A549/ATCC NSCLC; 786-0 renal; COLO 205 colon; DU-145 prostate; K-562 leukemia; MALME-3M melanoma; MDA-MB-231 breast; RXF 393 renal; SF-268 CNS; SF-295 CNS; SF-539 CNS; UACC-257 melanoma; M14 melanoma.
Holding throughout (test): NCI-60 one-dose screen, 48 h (100 = growth as untreated, 0 = no growth, -100 = all killed)
Conditions in all cases: 10 µM unless noted

The panel holds about 83,000 compounds, 20% with a hit somewhere; the sample as a whole holds those more often.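 How to read the values: 0–100, growth inhibition (40 = 60% inhibited); 0, no net growth; -100 to 0, cell death (-40 = 40% of starting cells died; -100 = all dead).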 A number with no mark means an inactive call. Calls of active or inactive are those of the source. Rule for the calls: active = growth percent below 10; inactive = the rest.

As to `CN1CCN(CC(=O)Nc2ccc(-c3nc4ccccc4s3)cc2)CC1`, the growth in the assay on NCI-H23 lung is 82.2%; with NCI-H226 lung, 96.2%; in the assay with NCI-H322M lung, 77.9%; with HOP-62 NSCLC, 87.3%; in the assay with NCI-H460 lung, 84.7%; in the assay with HOP-92 NSCLC, 35.7%. In addition, the growth is 58.9% in the assay on NCI-H522 lung; 88.6% with A549/ATCC NSCLC; 78.7% in the assay on 786-0 renal; 39.7% in the assay on COLO 205 colon; 85.2% with DU-145 prostate; 41.8% with K-562 leukemia. For the same molecule, the growth in the assay with MALME-3M melanoma was 98.3%; in the assay on MDA-MB-231 breast it was 59.8%; with RXF 393 renal it was 54.3%; with SF-268 CNS, 83%; with SF-295 CNS, 91.1%; in the assay on SF-539 CNS, -31.9% (active). The growth is 105% in the assay with UACC-257 melanoma and 67.6% in the assay on M14 melanoma.

With `Nc1ccc(S(=O)(=O)O)c2cc(S(=O)(=O)O)cc(O)c12`, the growth is 110% in the assay with NCI-H23 lung; 105% with NCI-H226 lung; 117% in the assay on NCI-H322M lung; 107% with HOP-62 NSCLC; 108% in the assay on NCI-H460 lung; 124% with HOP-92 NSCLC. Besides, the growth is 103% with NCI-H522 lung; 104% with A549/ATCC NSCLC; 101% with 786-0 renal; 105% with COLO 205 colon; 105% in the assay on DU-145 prostate; 117% in the assay on K-562 leukemia. Besides, the growth in the assay with MALME-3M melanoma is 109%; in the assay with MDA-MB-231 breast, 106%; with RXF 393 renal it was 114%; in the assay on SF-268 CNS it was 111%; in the assay on SF-295 CNS, 110%; in the assay with SF-539 CNS, 95.8%. For the same molecule, the growth is 109% with UACC-257 melanoma and 90.7% with M14 melanoma.

Consider `Cn1cc(-c2cnn3c(N)c(Br)c([C@@H]4CCCNC4)nc23)cn1`, for which the growth with NCI-H23 lung is 39.6%; in the assay with NCI-H226 lung, 60%; with NCI-H322M lung, 48.2%; in the assay on HOP-62 NSCLC, 28.8%; in the assay with NCI-H460 lung, 35%; with HOP-92 NSCLC it was 54.6%. Besides, the growth was 28.4% in the assay on NCI-H522 lung; 41.5% with A549/ATCC NSCLC; 37% with 786-0 renal; 14.3% in the assay on COLO 205 colon; 37.1% in the assay with DU-145 prostate; 17.9% with K-562 leukemia. In addition, the growth with MALME-3M melanoma was 50.4%; with MDA-MB-231 breast, 35.3%; in the assay with RXF 393 renal, -2.46% (active); in the assay on SF-268 CNS, 60.1%; in the assay on SF-295 CNS, 24.1%; in the assay with SF-539 CNS it was 22.6%. In addition, the growth in the assay on UACC-257 melanoma is 70.7%; in the assay on M14 melanoma it was 33.4%.

On to `CN(c1ncccc1CNc1nc(Nc2ccc3c(c2)CC(=O)N3)ncc1C(F)(F)F)S(C)(=O)=O`, for which the growth in the assay on NCI-H23 lung was -18.1% (active); in the assay on NCI-H226 lung, 8.79% (active); in the assay with NCI-H322M lung, -11.3% (active); in the assay on HOP-62 NSCLC, -13.3% (active); in the assay with NCI-H460 lung it was -36.9% (active); with HOP-92 NSCLC, 2.42% (active). Further, the growth is -22.4% (active) with NCI-H522 lung; 2.18% (active) with A549/ATCC NSCLC; 11.3% in the assay on 786-0 renal; -85.6% (active) in the assay with COLO 205 colon; 11.2% in the assay with DU-145 prostate; 4.58% (active) in the assay with K-562 leukemia. In addition, the growth is -14.4% (active) in the assay with MALME-3M melanoma; 3.93% (active) in the assay on MDA-MB-231 breast; -43.3% (active) in the assay on RXF 393 renal; 2.36% (active) in the assay on SF-268 CNS; 11.8% with SF-295 CNS; -36% (active) in the assay on SF-539 CNS. Moreover, the results for the growth in the assay with UACC-257 melanoma and in the assay with M14 melanoma were -29.1% (active) and -23.9% (active), respectively.

With `O=S1(=O)OC(c2cc(Cl)c(O)c(Br)c2)(c2cc(Cl)c(O)c(Br)c2)c2ccccc21`, the growth in the assay with NCI-H23 lung is 103%; with NCI-H226 lung it was 104%; with NCI-H322M lung, 112%; with HOP-62 NSCLC, 99%; with NCI-H460 lung it was 105%; in the assay on HOP-92 NSCLC, 68.5%. For the same molecule, the growth in the assay on NCI-H522 lung was 70.8%; with A549/ATCC NSCLC, 94.1%; in the assay with 786-0 renal it was 106%; with COLO 205 colon, 115%; in the assay with DU-145 prostate it was 114%; in the assay on K-562 leukemia it was 109%. Further, the growth in the assay on MALME-3M melanoma is 115%; with MDA-MB-231 breast, 94.8%; in the assay on RXF 393 renal, 109%; in the assay on SF-268 CNS, 106%; in the assay with SF-295 CNS, 127%; in the assay on SF-539 CNS, 94.6%. Further, the values for the growth in the assay with UACC-257 melanoma and with M14 melanoma were 95.4% and 99.4%, respectively.

Regarding `COCCN1CCN(Cc2ccc(-c3n[nH]c4c3C(=O)c3c(NC(=O)NN5CCOCC5)cccc3-4)cc2)CC1`, the growth in the assay with NCI-H23 lung was -33.7% (active); in the assay on NCI-H226 lung, 6.04% (active); in the assay with NCI-H322M lung, -13.1% (active); in the assay with HOP-62 NSCLC, -30.7% (active); with NCI-H460 lung it was -68.7% (active); with HOP-92 NSCLC, 39.7%. Moreover, the growth in the assay on NCI-H522 lung was -34.1% (active); in the assay with A549/ATCC NSCLC, -42.4% (active); in the assay on 786-0 renal it was 5.39% (active); in the assay on COLO 205 colon it was -64.5% (active); with DU-145 prostate, 4.89% (active); in the assay on K-562 leukemia, -0.714% (active). For the same molecule, the growth in the assay on MALME-3M melanoma is -63.1% (active); in the assay with MDA-MB-231 breast, -18.1% (active); with RXF 393 renal it was -87.4% (active); in the assay with SF-268 CNS it was 6.61% (active); with SF-295 CNS it was 2.78% (active); in the assay on SF-539 CNS it was -86.2% (active). Moreover, the figures for the growth in the assay with UACC-257 melanoma and with M14 melanoma were -19.1% (active) and -52.6% (active), respectively.

In the case of `C=CC(=O)Nc1cc2c(Nc3ccc(F)c(Cl)c3)ncnc2cc1C#CC(C)(C)N1CCN(C)CC1`, the growth is -88.9% (active) in the assay with NCI-H23 lung; -97.4% (active) with NCI-H226 lung; -86% (active) with NCI-H322M lung; -88.3% (active) in the assay on HOP-62 NSCLC; -77% (active) in the assay with NCI-H460 lung; -91.3% (active) with HOP-92 NSCLC. Moreover, the growth was -73.7% (active) in the assay on NCI-H522 lung; -82% (active) with A549/ATCC NSCLC; -96.3% (active) with 786-0 renal; -71.7% (active) in the assay with COLO 205 colon; -98.9% (active) in the assay with DU-145 prostate; -30.7% (active) with K-562 leukemia. In addition, the growth is -85.3% (active) in the assay with MALME-3M melanoma; -90.1% (active) in the assay on MDA-MB-231 breast; -98.6% (active) in the assay on RXF 393 renal; -94.3% (active) in the assay on SF-268 CNS; -97.4% (active) in the assay with SF-295 CNS; -100% (active) with SF-539 CNS. Also, the growth in the assay with UACC-257 melanoma was -86.2% (active); in the assay with M14 melanoma, -90% (active).

Values taken from PubChem BioAssay (NCI).
